In the library only some 9.6% were active in any assay of this set; here they are far more common.
Ins promoter up = MIN6 insulin promoter up-regulation | z-score at 5 µM | 190,000 tested, 0.3% active | AID 1625 | MIN6 insulin promoter-GFP reporter, high-content imaging; hits give high values;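 active = z-score above 3 at 5 µM with at least 500 cells counted in the well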
HCT116 bCat-KO = beta-catenin-lacking colon tumor cell growth suppression; HCT116 beta-catenin knockout viability, CellTiter-Glo, 60 h; hits give low values; viability, % at 10 µM; 140,000 tested, 1.5% active; AID 818;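 active = viability at or under a set limit, the compound median less 4 SD, cut at about 6% in these data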
PTEN del growth = PTEN-deleted cell growth suppression; HCT116 PTEN-null viability, CellTiter-Glo, 60 h; hits give low values; viability, % at 10 µM; 140,000 tested, 1.2% active; AID 827;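 active = viability at or below a set limit, 4 SD under the median of all tested compounds, cut at about 3.7% in these data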;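 note: PTEN knockout HCT116 line with beta catenin targeted HCT116 as companion control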
Insulin prom inh = TRM-6 insulin promoter activity inhibition | TRM-6 cells (human fetal islet line), insulin promoter-eGFP reporter, imaging; reporter expression induced with tamoxifen | inhibition, % at 2 µM | 130,000 tested, 0.9% active;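 active = inhibition above the mean plus 3 SD, with well images judged a real hit on visual review, cut at about 60% in these data, passing the limit was not always enough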
Autophagy HCS = alters autophagy in cells. calls only at 10 µM (by protocol). MEF GFP-LC3 puncta imaging; test concentration mostly 10 µM. 190,000 tested, 0.98% active;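 active = percentage of spot-positive cells more than 3 SD above its plate mean, without a fluorescence outlier flag or 80% toxicity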
L major viab = Leishmania major promastigote growth inhibition. Leishmania major promastigotes, resazurin fluorescence viability. inhibition, % at 10 µM. 200,000 tested, 9% active. AID 1063; in the data active = inhibition above about 50%;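 note: promastigotes grown with compound for 44 hours at 28 °C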
Large screens that a line does not name were inactive.

O=C(COc1ccc(Br)cc1)N/N=C1/SCC(=O)N1Cc1ccco1	none (no result: HCT116 bCat-KO, PTEN del growth, Insulin prom inh)
O=C1c2cccc3cccc(c23)C(=O)N1CC1CCN(S(=O)(=O)c2ccc(F)cc2)CC1	L major viab 98
CN1CCN(CC(=O)Nc2ccc(OCc3ccccc3)cc2)CC1	none (no result: Ins promoter up)
O=C(N/C(=C/c1ccc(Br)cc1)C(=O)N1CCOCC1)c1cccs1	none (no result: HCT116 bCat-KO, PTEN del growth, Insulin prom inh)
CC12CCC(C(=O)N(c3ccccc3Cl)C1=O)C2(C)C (stereo unspecified)	none (no result: Ins promoter up)
COc1ccc(CCN(Cc2ccccn2)C(=S)Nc2cccc(SC)c2)cc1OC	none (no result: HCT116 bCat-KO, PTEN del growth)
Cc1ccc(N2CCN(c3ccc(NC(=O)CCC(=O)O)cc3)CC2)cc1	Insulin prom inh 73
CC(=O)Nc1nc(N2C(=O)c3ccccc3C2=O)n(-c2ccccc2)n1	Insulin prom inh 76
COc1ccc(CCNC(=O)/C(C#N)=C/c2cccc(OCc3ccccc3)c2)cc1OC	L major viab 100
Cc1ccccc1CSCC(=O)Nc1c(C)n(C)n(-c2ccccc2)c1=O	none
COc1ccc(C(C#N)N2N=C(c3ccccc3)CC2c2ccccc2)cc1OC (stereo unspecified)	L major viab 100 (no result: Ins promoter up)
CCC(C)(C)NC(=O)C(c1ccccc1F)N(Cc1ccco1)C(=O)c1csnn1 (stereo unspecified)	L major viab 56.6
NC(=S)n1[nH]c(-c2ccc([N+](=O)[O-])cc2)c(N=Nc2ccc(Cl)cc2)c1=O	L major viab 97 (no result: HCT116 bCat-KO, PTEN del growth, Insulin prom inh)
O=C(O)CCC(=O)Nc1ccccc1C(=O)NCc1ccccc1	L major viab 51
CC(=O)Nc1ccc(-c2csc(NCc3ccccc3)n2)cc1	L major viab 60.3 (no result: HCT116 bCat-KO, PTEN del growth, Insulin prom inh)
COc1cccc(CC2(CO)CCCN(Cc3ccc(CN4CCCCC4)s3)C2)c1 (stereo unspecified)	L major viab 77 (no result: HCT116 bCat-KO, PTEN del growth, Insulin prom inh)
CSCCC(NS(=O)(=O)c1ccc2c(c1)OCCO2)C(=O)NCCc1ccccn1 (stereo unspecified)	none
O=C(C1CC1)N(Cc1ccco1)c1nc(-c2ccccc2)cs1	L major viab 57.8
Cc1ccc(SCc2[nH]nc3c2C(c2ccc(C)o2)C(C#N)=C(N)O3)cc1 (stereo unspecified)	L major viab 86
CCOc1cc(/C=N/NC(=O)c2cc(-c3cccnc3)nc3ccccc23)ccc1O	none (no result: HCT116 bCat-KO, PTEN del growth, Insulin prom inh)
Cc1ccc2c(C)c(C(=O)Nc3nnc(C)s3)oc2c1	none (no result: Insulin prom inh)
O=C(Cc1nc2ccccc2[nH]1)c1ccc(Br)cc1	L major viab 96.3 (no result: HCT116 bCat-KO, PTEN del growth, Insulin prom inh)
O=C(CN1CCN(c2ccc(O)cc2)CC1)Nc1cc(S(=O)(=O)N2CCCCC2)ccc1Cl	L major viab 98.6 (no result: HCT116 bCat-KO, PTEN del growth, Insulin prom inh)
O=C(CSc1ccc2ccccc2c1)Nc1ccncc1	none
CCCOc1ccc2oc(=O)c3c(c2c1)CCCN3C(=O)CN(C)Cc1ccccc1	L major viab 58
COc1ccc(/C=N/NC(=O)c2cccnc2)cc1CN1CCCc2ccccc21	none (no result: HCT116 bCat-KO, PTEN del growth, Insulin prom inh)
COc1cccc(/C=N/NC(=O)c2ccccc2)c1OS(=O)(=O)c1ccccc1	L major viab 92
COc1ccc(NC(=S)Nc2ccc(N)c([N+](=O)[O-])c2)cc1	L major viab 100
CC(C)OC(=O)c1cc2c(ccn2C)n1CC(=O)N1CCC(Cc2ccccc2)CC1	none
Cc1ccc(NP(=O)(c2ccc(N(C)C)cc2NC(=O)c2cccs2)N2CCOCC2)cc1Cl (stereo unspecified)	L major viab 58.4 (no result: Insulin prom inh)
Cc1nc2c(-c3ccccc3)c(C)[nH]n2c(=O)c1Cc1ccccc1	none (no result: HCT116 bCat-KO, PTEN del growth)
C/C(CC(=O)Nc1cc(Cl)ccc1Cl)=N\NC(N)=S	none
CN1CCN(CCCNC(=O)c2ccc(CSCc3cccc(Cl)c3)o2)CC1	L major viab 99
CC1CCCN(CCCCOc2cccc(Br)c2)C1 (stereo unspecified)	L major viab 99
Cc1ccc(N=c2c([N+](=O)[O-])nn(-c3ccc4c(c3)OCCO4)n2O)cc1F	none (no result: HCT116 bCat-KO, PTEN del growth, Insulin prom inh)
COc1cccc(/C=N/NC(=O)CSCC(=O)Nc2ccccc2)c1O	L major viab 99.0
CC(C)(C)NC(=O)C(c1ccc(F)cc1)N(Cc1ccco1)C(=O)c1csnn1 (stereo unspecified)	none (no result: Insulin prom inh)
CCOC(=O)N1CCC(N(CCCOC)C(=O)Nc2cccc(OC)c2)CC1	none
CN(C)CCC(=O)c1ccc(F)cc1	none (no result: HCT116 bCat-KO, PTEN del growth, Insulin prom inh, Autophagy HCS, L major viab)
Oc1ccc(/C=N/Nc2nccnc2Cl)c(O)c1	HCT116 bCat-KO 4.5, L major viab 100 (no result: Ins promoter up, Insulin prom inh)
CCCCC1=CC2=C(c3ccco3)C(=O)C(C)(OC(=O)c3ccc(OC)cc3)C(=O)C2=CN1CC(C)C (stereo unspecified)	Ins promoter up 4.3 (no result: HCT116 bCat-KO, PTEN del growth, Insulin prom inh, Autophagy HCS, L major viab)
COc1ccccc1CN1CCCC(C(=O)N(C)Cc2ccccc2)C1 (stereo unspecified)	L major viab 52
C(=N\Nc1nc(N2CCCC2)nc(N2CCCC2)n1)/c1cccnc1	none (no result: HCT116 bCat-KO, PTEN del growth, Insulin prom inh)
COc1ccc(C(C#N)Nc2ccccc2OC)cc1 (stereo unspecified)	none
COc1ccc(-c2c3c(nc4sc5c(Cl)nc(C)nc5c24)CCC3)cc1	HCT116 bCat-KO 1.2, PTEN del growth 1.5
C/C(=N\Nc1ccc([N+](=O)[O-])cc1)c1ccc(N)cc1	none
COc1ccc(OCC(=O)Nc2ccc(C)c(S(=O)(=O)N(C)C)c2)cc1	none (no result: HCT116 bCat-KO, PTEN del growth)
COc1ccc(NC(=O)CC2C(=O)N(c3ccc(OC)cc3)C(=S)N2NC(=O)c2cccc(F)c2)cc1 (stereo unspecified)	none (no result: Insulin prom inh)
